Assay outcomes from PubChem BioAssay.
NPSR antagonist – neuropeptide S receptor (human) antagonism, cAMP | Q6W5P4 | CHO-NPSR cells, cAMP TR-FRET, antagonist mode | Potency, µM (highest dose often 38.3 µM), for the others: at the top dose activity change, negative = inhibition, actives largely listed as inhibitors | actives 1% (n = 220,000); active means well fitted curve in the direction sought with a large enough effect; inconclusive means small, poorly fitted or top-dose-only effect, or another doubt; inactive means no such curve, though single readings can be large; an effect the other way counts as inactive or inconclusive; further: potency means the concentration at half of the fitted maximal effect; nearly all actives have a fitted effect of over 50% in size
Target sequence (Q6W5P4 whole entry, looked up): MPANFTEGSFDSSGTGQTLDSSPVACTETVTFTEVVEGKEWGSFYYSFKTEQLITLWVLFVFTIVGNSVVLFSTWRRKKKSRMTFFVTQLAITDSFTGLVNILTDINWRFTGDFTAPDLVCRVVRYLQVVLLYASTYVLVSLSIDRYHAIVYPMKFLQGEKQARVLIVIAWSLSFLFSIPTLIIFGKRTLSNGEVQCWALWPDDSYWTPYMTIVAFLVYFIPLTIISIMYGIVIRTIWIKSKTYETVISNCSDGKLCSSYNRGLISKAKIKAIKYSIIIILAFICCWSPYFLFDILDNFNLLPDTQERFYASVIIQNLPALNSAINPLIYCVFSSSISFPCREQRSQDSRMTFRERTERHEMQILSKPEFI
RGS12 GoLoco inh – blocks human Gai1 binding to RGS12 GoLoco peptide, red readout; P63096; Gai1:RGS12 GoLoco peptide FP, rhodamine, 10 min; Potency, µM (series often up to 61.6 µM), without a hit: at the top dose activity, negative = inhibition, most hits filed as inhibitors; actives 0.44% (n = 230,000); AID 880; active means well fitted inhibition curve with a large enough effect, not every such curve was filed as active; inactive means no such curve, though single readings can be large or run the other way; further: potency means the concentration at half of the fitted maximal effect; nearly all actives have a fitted effect of over 30% in size
ALDH1A1 block – ALDH1A1 (human) enzyme inhibition. Potency, µM (top dose mostly 75.3 µM), for inactives: top-dose activity, negative = inhibition, actives largely listed as inhibitors. Purified ALDH1A1, NADH fluorescence, propionaldehyde substrate. P00352. AID 1030. actives 7.3% (n = 220,000);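 further: potency means the concentration at half of the fitted maximal effect; plate controls were no enzyme wells and a reference inhibitor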
FBPA coupling cs – coupling enzyme interference in Giardia aldolase counter-screen. coupling enzyme system counterscreen, AmpLite Red fluorescence. activity change, negative = inhibition, % at 58.2 µM, hits read low. actives 0.67% (n = 290,000); in the data active means activity change below about -30%
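Fluorescence at 525 nm excitation and 598 nm emission measured inhibition of the coupled detection system without aldolase. Compounds (at 57.5 uM final) were preincubated 10 min at room temperature with coupling enzyme reagent before a 20 min substrate/AmpLite Red step.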
KDM4E inh – blocks human JMJD2E demethylase activity | B2RXH2 | JMJD2E catalytic domain, FDH-coupled NADH fluorescence (FDH is formaldehyde dehydrogenase) | Potency, µM (doses to about 57.1 µM), for the others: at the highest dose activity change, negative = inhibition, hits mostly inhibitors | actives 1.6% (n = 230,000);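 further: potency means the concentration at half of the fitted maximal effect; 0% = wells with enzyme and -100% = buffer wells without enzyme; nearly all actives have a fitted effect of over 50% in size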
Target sequence (B2RXH2 1-337 limits assumed): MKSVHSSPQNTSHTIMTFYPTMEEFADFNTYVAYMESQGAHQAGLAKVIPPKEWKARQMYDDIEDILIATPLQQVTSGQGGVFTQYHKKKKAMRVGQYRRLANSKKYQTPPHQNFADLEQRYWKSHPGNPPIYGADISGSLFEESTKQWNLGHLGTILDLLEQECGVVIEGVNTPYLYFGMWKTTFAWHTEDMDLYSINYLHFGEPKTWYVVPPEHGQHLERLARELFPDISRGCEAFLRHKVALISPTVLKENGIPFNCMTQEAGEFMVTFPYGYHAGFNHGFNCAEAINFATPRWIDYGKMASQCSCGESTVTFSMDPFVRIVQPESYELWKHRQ
Sfp inh – Sfp phosphopantetheinyl transferase inhibition | Q9F4F7 | Biochemical Sfp PPTase activity, qHTS | Potency, µM, inactives show largest response in the series, negative = inhibition, most hits filed as inhibitors | actives 3.5% (n = 310,000) | AID 1490; active means well fitted curve in the direction sought with a large enough effect; inconclusive means small, poorly fitted or top-dose-only effect, or another doubt; inactive means no such curve, though single readings can be large; an effect the other way counts as inactive or inconclusive;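 further: the enzyme is Sfp with the accession as filed and its product quenches rhodamine fluorescence; potency means the concentration at half of the fitted maximal effect; 0% = enzyme reaction without inhibitor and -100% = no enzyme wells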
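With Hepes-Na pH 7.6 buffer containing 10 mM MgCl2, Sfp (15 nM) modified BHQ-2-YbbR (12.5 uM) using rhodamine-CoA (5 uM). Two reads 30 minutes apart at 525/598 nm yielded each well's rate.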
Numbers without * were called inactive; ? = inconclusive; / = no result shown; ! = a repeat was not active; [ ] = remark or other dose. A selection: hits, their analogues and other compounds. The true share with any hit is near 8.5%. Unless noted, the call rests on the fitted dose curve; in most records, active means well fitted inhibition curve with a large enough effect (not every such curve was filed as active); inconclusive means small, poorly fitted or top-dose-only effect, or another doubt; inactive means no such curve, though single readings can be large or run the other way. Unless noted, on the % scale 0 is the no-effect control and ±100 the full control effect.

SMILES	NPSR antagonist	RGS12 GoLoco inh	ALDH1A1 block	FBPA coupling cs	KDM4E inh	Sfp inh
CCOC(=O)C1C(=O)C=C(c2ccc(C)cc2)CC1c1cccc([N+](=O)[O-])c1 (configuration not stated)	-25%[46.1 µM]	/	2.5µM*	1	-2%	-2%
CCOC(=O)C1CCCN(C(=O)c2ccco2)C1 (configuration not stated)	7%[46.1 µM]	10%	8.9µM*	0	5%	-14%
CCOC(=O)c1ccc(S(=O)(=O)Nc2nc3cc(S(=O)(=O)NC4=NCCCCC4)ccc3s2)cc1	8%	12%	25µM*	15	-23%	28µM*
CCOc1ccc(-n2c(=S)sc3c(=O)[nH]c(SCC(=O)NCc4ccco4)nc32)cc1	-8%[46.1 µM]	/	?	14	0%	56µM*
O=[N+]([O-])c1ccc(NCCCNS(=O)(=O)c2ccccc2)cc1	-11%	13%	18µM*	0	-17%	-10%
CCOc1ccc(NC(=O)c2cc(SC)ccc2Cl)cc1	4%	0%	2%	3	0%	11%
CCSc1nc2c(c(=O)[nH]c(=O)n2C)n1C/C=C(/C)Cl	2%[46.1 µM]	5%	14µM*	4	1%	-18%
Cc1cc(N2C(=O)C(O)=C(C(=O)c3ccco3)C2c2cccc(Cl)c2)no1 (configuration not stated)	/	/	/	/	/	-13%
CCn1cc(/C=C(\NC(=O)c2ccccc2F)C(=O)NCCCn2ccnc2)c2ccccc21	/	/	/	-2	/	13%
Cc1ccc(NC(=O)CSc2nnc(-c3cnccn3)n2Cc2ccco2)cc1	-5%[46.1 µM]	-21%	-4%	5	-5%	20µM*
Cc1c(C)n(CC(O)CNc2ccccc2)c2ccccc12 (configuration not stated)	-31%	11%	?	-7	18µM*	-27%
CC(=O)Nc1ccc(C(=O)NCC2CCCCC2)cc1	/	/	/	2	/	5%
CCOc1cc(N2CCOCC2)c(OCC)cc1NC(=O)CSc1cccc[n+]1[O-]	-18%[46.1 µM]	-14%	?	-33*	?	-33%
Cc1cccc(CNc2nc(-c3ccoc3)nc3ccccc23)c1	/	15%	-14%	-2	-30%	-21%
Cc1ccc(C)c(NC(=O)CCCCCCCCCCC2COCCO2)c1 (configuration not stated)	-10%	34%	6%	1	10%	6%
Cc1ccc2nc(NCc3ccccc3)c(C#N)cc2c1	?	6%	/	-13	?	79µM*
CC(C)c1ccc(-c2cc(C(=O)NN3CCN(C)CC3)c3ccccc3n2)cc1	-13%	14%	-2%	-4	-3%	40µM*
COc1ccc(CCNC(=O)COC(=O)c2cnc(C)cn2)cc1OC	2%[46.1 µM]	5%	13µM*	0	2%	1%
CC1CCN(C(=O)C2CCN(CCCc3ccccc3)CC2)CC1	-11%[46.1 µM]	1%	?	1	-3%	-14%
CC(CC(F)(F)F)N1CCC(n2nccc2NC(=O)CCCc2ccccc2)CC1 (configuration not stated)	/	/	/	0	/	15%
CC1Oc2ccccc2N(CC(=O)NCCN2CCOCC2)C1=O (configuration not stated)	/	/	/	0	/	21%
Cc1cc(N)n(-c2ccccc2C)n1	20%	-3%	-1%	-2	3%	12%
O=C(O)C1C2CCC(O2)C1C(=O)Nc1cccc(Cl)c1 (configuration not stated)	/	/	/	-1	/	8%
Cc1ccc(NC(=O)C2C3CCC(O3)C2C(=O)O)cc1C (configuration not stated)	/	/	/	8	/	-10%
c1cncc(-c2nc(NCc3ccc4c(c3)OCO4)c3ccccc3n2)c1	?	-3%	/	-1	-8%	45µM*
SMILES	NPSR antagonist	RGS12 GoLoco inh	ALDH1A1 block	FBPA coupling cs	KDM4E inh	Sfp inh
Cc1cnc2c(c1)C(=O)c1ccccc1-2	/	/	/	0	/	6%
O=[N+]([O-])c1cc(/C=N/O)ccc1N1CCCC1	-2%	-4%	11µM*	1	-6%	3%
CCOC(=O)C1=C(C)N(c2ccc(OCC)cc2)C(=O)/C1=C\c1ccco1	-50%	14%	?	-2	-7%	50µM*
Cc1cc(C)c(C)c(S(=O)(=O)ON2C(=O)c3ccccc3C2=O)c1C	?	-8%	-1%	/	?	22µM*
COC(=O)/C=C1\OC(c2ccccc2)=CC1=O	-59%	7%	10µM*	3	0%	20µM*
Cc1cc(NC(=O)CC(C)C)c(=O)n(Cc2ccccc2F)c1	/	/	/	-36*	/	-6%
CC1CCC(C(=O)NNC(=O)c2cc(-c3ccco3)[nH]n2)CC1 (configuration not stated)	2%	-9%	0%	3	-5%	9%
CCOC(=O)c1nnn(-c2nonc2N)c1CN(C)C1CCCCC1	-21%[46.1 µM]	-2%	2µM*	0	5%	22%
Cc1cc(NC(=O)Cn2c(=O)n(Cc3ccccc3)c(=O)c3ccccc32)no1	-11%[46.1 µM]	-1%	?	5	3%	25µM*
Cc1ccc(/C=c2\sc3nc(-c4ccccc4Br)nn3c2=O)o1	?	90%	13µM*	0	-16%	?
Cc1nc(CNS(=O)(=O)c2ccc(Br)cc2)cs1	/	/	/	0	/	12%
COc1ccc(/C=C2/N=C(SC3CCOC3=O)N(c3cccc(OC)c3)C2=O)cc1 (configuration not stated)	?	/	3.5µM*	-10	5%	-9%
O=c1c([N+](=O)[O-])c(NCCN2CCCCCC2)c2ccccc2n1-c1ccccc1	-7%	9%	4µM*	5	-10%	-13%
C=CC[n+]1c(/C=C2\C=Cc3cc(C)ccc3N2CC)ccc2ccccc21	-54%	223%	?	2	?	-13%
O=C(CBr)N1CCc2ccccc2C(c2ccccc2)C1 (configuration not stated)	4%	1%	/	0	8%	32µM*
O=C1OC(c2ccccc2)/C(=C(/O)c2ccccc2)C1=O (configuration not stated)	10%[46.1 µM]	-8%	0.79µM*	15	-13%	-10%
Cc1nnsc1C(=O)N1CCCC(Nc2ccc(F)c(F)c2)C1 (configuration not stated)	/	/	/	/	/	-4%
Cc1cccc(NC(=O)CSc2nc(NS(=O)(=O)c3ccccc3)cc(=O)[nH]2)c1	-6%	11%	28µM*	-2	?	-17%
O=C(Nc1ccccc1)c1ccc(-c2ccc(Br)cc2)o1	?	7%	6%	-2	?	13%
OC(CNCCc1ccc(C(F)(F)F)cc1)COc1ccc2ccccc2c1 (configuration not stated)	-35%	4%	-3%	-5	8%	18µM*
Cc1ccc(-c2c[n+](Cc3ccc(Cl)cc3)c3n2CCC3)cc1	?	-5%	/	1	1%	19%
